From PubChem BioAssay AID590 (National Center for Advancing Translational Sciences (NCATS), 2007)
Screen size: about 59,000 compounds; about 6,500 (11%) were called active. Inconclusive results (about 15%) are left out. Cut-off read from the data, not from the text of the source: active = max dye-equivalent concentration above about 10 nM; inconclusive = mostly about 1.1 nM to 9.6 nM; inactive = weaker than that. The full list was thinned out, with actives kept by preference.

Assay: qHTS Assay for Spectroscopic Profiling in A350 Spectral Region
Details: Compound autofluorescence, 340/450 nm, Alexa 350 dye-equivalents; stronger effect = higher value

Max dye-equivalent concentration, active:
O=c1cc(-c2ccccc2)[nH]c2nc(Cl)ccc12 69 nM
O=C(Nc1nncs1)c1ccccc1NS(=O)(=O)c1cccs1 520 nM
COc1ccc(-c2nc3cnc(OC)nc3n(Cc3ccc(F)cc3)c2=O)cc1 12 nM
O=C(CSc1nnc(-c2cccs2)n1-c1ccccc1)NCc1ccco1 11 nM
COc1ccccc1Nc1ncnc2c1oc1ccccc12 84 nM
Cc1cc(N2CCCCC2)nc2ccc(Cc3ccc4nc(N5CCCCC5)cc(C)c4c3)cc12 43 nM
Cc1cc(C)c(C#N)c(SCc2ccccc2C(=O)O)n1 13 nM
COc1ccc(CCn2c(-c3ccco3)nc3nc4ccccc4nc32)cc1OC 11 nM
COCCNC(=O)c1snc2ccc(Cl)cc12 46 nM
CCCn1c(O)c(CN2CCCC(C)C2)c(C)c(C#N)c1=O (configuration not stated) 19 nM
Cc1cc(=O)oc(C)c1C(=O)Nc1cnc2ccccc2c1 12 nM
Cc1nc2ccc(NC(=O)N3CCC(c4ccccc4)C3)cc2nc1C (configuration not stated) 410 nM
N#C/C=C1\Sc2ccccc2C(=O)N1CC(=O)N1CCN(S(=O)(=O)c2ccccc2)CC1 15 nM
COc1cc(C2C(C#N)=C(C)NC3=C2C(=O)CC(C)(C)C3)ccc1O (configuration not stated) 17 nM
CCCOC(=O)C1=C(C)NC2=C(C(=O)C(C(=O)OC)C(C)C2)C1c1ccc(N(C)C)cc1 (configuration not stated) 22 nM
Cc1cnc(CNc2cc(-c3c(C)noc3C)ncn2)cn1 22 nM
COc1cccc(-n2cc3c(c2-c2ccccc2)c(=O)n(C)c(=O)n3C)c1 10 nM
COc1ccc(-c2c3c(=O)n(C)c(=O)n(C)c3cn2-c2cccc(OC)c2)cc1 14 nM
CC(C)Cn1c(N)c(C(=O)NCc2cccs2)c2nc3ccccc3nc21 350 nM
COCCn1c(=O)c(-c2cccs2)nc2cnc(N3CCN(C)CC3)nc21 17 nM
COC(=O)Nc1nc2ccc(Sc3ccccc3)cc2[nH]1 16 nM

Max dye-equivalent concentration, inactive:
CSCCC(NS(=O)(=O)/C=C/c1ccccc1)C(=O)N1CCC(C)CC1 (configuration not stated)
Cc1nn2c3cc(N4CCOCC4)ccc3nc2c2ccccc12
COc1cc(C(=O)Nc2nccs2)cc(OC)c1OC
O=C(c1ccc2c(c1)C(=O)N(c1ccc(Cl)cc1)C2=O)N1CCN(c2ccccn2)CC1
O=C(c1ccncc1)N1CCC2(CCN(Cc3cc(C(F)(F)F)cc(C(F)(F)F)c3)CC2)CC1
O=C(O)C1CCN(c2ncnc3ccc(-c4ccccc4C(F)(F)F)cc23)CC1
COC(=O)c1[nH]c2ccccc2c1NC(=O)CN1CCCc2ccccc21
O=C(CSc1nnc(-c2ccccc2)o1)N1CCOCC1
O=C(CSc1nc2[nH]ncc2c(=O)n1-c1ccccc1)N1CCCc2ccccc21
CC(=O)c1c(N2CCOCC2)nc(=S)n(-c2cc(C)ccc2C)c1C
CCn1cc(C(=O)N2CCN(Cc3ccc4c(c3)OCO4)CC2)c2cc(OC)c(OC)cc2c1=O
O=C(C1CCN(S(=O)(=O)c2cccs2)CC1)N1CCCCCC1
CC(C)CCNC(=O)CN(C(=O)Cn1nnc(-c2ccc(F)cc2)n1)C1CCCC1
Cc1ccc(C)c(NC(=O)C2CC(=O)N(C(C)C)C2)c1 (configuration not stated)
CCN(CC)S(=O)(=O)c1ccc(NC(=O)CN(c2cccc(F)c2)S(C)(=O)=O)cc1
O=C(c1csnn1)N1CCC2(CC1)CN(c1ncccn1)C2
c1ccc2c(Nc3ccncc3)nc(-c3ccoc3)nc2c1
O=C(CSc1nnc(-c2cccs2)n1Cc1ccco1)c1ccc2c(c1)OCO2
COc1ccc(-c2noc(CN(C)S(=O)(=O)c3ccc(C)cc3)n2)cc1
O=C(CCCCn1c(=O)[nH]c2ccccc2c1=O)NCc1ccc2c(c1)OCO2
COc1ccc(C(=O)CSc2nnc(COc3ccccc3)n2Cc2ccco2)cc1
O=C(c1c(Cl)nc2sccn12)N1CCCc2ccccc21
Cc1ccccc1N1C(=O)C2ON(c3ccccc3)C(c3ccncc3)C2C1=O (configuration not stated)
Cc1cc(C(=O)Nc2c(C)n(C)n(-c3ccccc3)c2=O)cs1
O=S(=O)(c1ccc(Sc2nnc3ccccn23)nc1)N1CCOCC1
Cn1c(=O)[nH]c(=O)c2c1nc(Br)n2CCCCSc1nc2ccccc2o1
COc1ccc(C)cc1-n1nnnc1SCC(=O)c1cc(C)n(Cc2ccco2)c1C
Cc1cccc(C)c1NC(=O)N1CC=C(n2c(=O)[nH]c3ccccc32)CC1
O=C(Nc1cccc(C(=O)N2CCCC2)c1)c1ccccc1
COc1ccccc1CN1CC2(CCN(S(=O)(=O)c3ccccc3)CC2)C1
CC(=O)Nc1ccc(S(=O)(=O)Nc2cccc(NC(=O)C(C)(C)C)c2)cc1
CCOC(=O)N1CCC(NC(=O)Cc2cn(C)c3ccccc23)CC1
O=c1[nH]c(=O)n([C@H]2C[C@H](O)[C@H](CO)O2)cc1Br
O=C(CN1CCN(S(=O)(=O)/C=C/c2ccccc2)CC1)NC(=O)NCc1ccco1
O=C(OCCN1CCOCC1)C1(c2ccccc2)CCCCC1
O=C(Oc1ccc2c(c1)CN(Cc1ccccc1)CO2)c1ccccc1
CCCCCn1c(SCCC(C)C)nc2c1c(=O)[nH]c(=O)n2C
Cc1nonc1OCCn1nnnc1N
O=S(=O)(c1ccccc1)N(CC(O)CN1CCCCC1)c1ccccc1 (configuration not stated)
C=CCC(NCCCO)c1cccc(OC)c1OC (configuration not stated)
Oc1c(CN2CCOCC2)ccc(CN2CCOCC2)c1O
COc1ccc(-c2nn(-c3ccccc3)cc2C(=O)Nc2nc(CC(C)=O)ns2)cc1
O=C(CCC(=O)c1cccs1)NCc1ccccc1
O=C(NC1CCCCC1)n1c(=O)oc2cc(S(=O)(=O)N3CCCCC3)ccc21
CN1CCN(C(=O)c2ccc(NS(=O)(=O)c3ccccc3)cc2)CC1
O=S(=O)(NCc1cccnc1)c1ccc(Br)s1
CCc1nnc(NC(=O)c2ccc(S(=O)(=O)NC3CCCCC3)cc2)s1
Cc1nc(N2CCCC2C(=O)O)c2oc3ccccc3c2n1 (configuration not stated)
C=CCn1c(SCc2cc(C(=O)OC)c(C)o2)nnc1-c1ccncc1
CC(C)CNC(=O)c1cc(-c2ccc(Br)cc2)on1
CCOc1ccccc1NC(=O)Nc1cc(OC)ccc1OC
COc1ccc(OCC(=O)OCCN(C)C)cc1
COCCn1c(-c2ccc(OC)c(OC)c2)nc2ccccc21
COc1ccccc1CNC(=O)C1CCN(c2nc3ccccc3o2)CC1
O=C(CSc1nnc2scc(-c3ccc(F)cc3)n12)NCc1ccco1
COc1ccc(-n2c(SCC(=O)OC(C)C)nnc2-c2ccccn2)cc1
COc1ccccc1N1CCN(C(=O)Cn2nnc(-c3cccs3)n2)CC1
COc1ccc(Cc2nnnn2CC(=O)O)cc1
CCOC(=O)N1CCN(CC(=O)Nc2cc(C)nn2-c2nc3ccccc3s2)CC1
C[C@@H](N)[C@@H](C)Cc1ccccc1
Cc1ccccc1CSc1nnc(-c2cccnc2)n1N
CCOC(=O)N1CCN(C(=O)CN(C2CCCCC2)S(C)(=O)=O)CC1
N#Cc1cccc(-c2ccc3ncnc(NCc4cccs4)c3c2)c1
CCOc1ccc(C(C)C)cc1S(=O)(=O)n1nc(C)cc1C
Cc1c(-c2nn(C)c(=O)c3ccccc23)oc2ccc(F)cc2c1=O
Cc1cc(C)n2nc(C(=O)Oc3ccc4c(c3)OCO4)nc2n1
Cc1ccc(Oc2ccc(N)cc2)cc1
COc1ccc(S(=O)(=O)NC(CC(=O)NCc2ccccc2OC)c2ccco2)cc1 (configuration not stated)
CC(C)NC(=O)N1CCCC2(CCN(C(=O)c3cccn3C)CC2)C1
CCNS(=O)(=O)c1ccc(NC(=O)Nc2cccc(OC)c2)cc1
Cc1nnc(SCC(=O)NCc2cccs2)[nH]c1=O
O=S(=O)(NCc1ccc2c(c1)OCO2)c1cccc2nsnc12
CCn1c(=O)cc(SCC(=O)NCc2ccc3c(c2)OCO3)c2ccccc21
COc1cccc(Cn2c(=O)cnc3cncnc32)c1
CCn1c(SCC(=O)NCC2CCCO2)nc2cc(S(=O)(=O)N3CCCCC3)ccc21 (configuration not stated)
Cc1ccnc(N2CCCC(C(=O)Nc3cc(F)ccc3C)C2)n1 (configuration not stated)
CCOC(=O)C1CCN(C(=O)c2oc3ccc(S(=O)(=O)N4CCCCCC4)cc3c2C)CC1
CC1CCCC(NC(=O)CN2CCN(Cc3ccc(Cl)cc3)C2=O)C1C (configuration not stated)
O=S(=O)(c1cccs1)N1CCc2ccccc2C1
c1ccc(CSCCc2ccncc2)cc1
O=C(O)[C@@H](O)Cc1ccccn1
CCOC(=O)c1c(C)oc2ccc(OCC(=O)N(CC)CC)cc12
Oc1c(Br)cc(CN(Cc2cc(Br)c(O)c(Br)c2)C2CCCCC2)cc1Br
CCc1c(C)nc2ncnn2c1N1CCC(C(=O)NCc2ccc3c(c2)OCO3)CC1
CC(C[N+](C)(C)C)OC(N)=O (configuration not stated)
Cc1cc(Br)ccc1NC(=O)C1CCCO1 (configuration not stated)
